Source: PubChem BioAssay
Activity calls are given as the source filed them. Unless noted, how the calls were made is not given here.

Experiments:
[1] = HepG2 liver cancer cell viability effects, profiling panel, resazurin fluorescence, 24 h, PK04 Diversity Set (AID 1172); details: higher = more signal
[2] = basal S. cerevisiae growth modulation, no modifier, primary screen, OD600, strain BY4716, 24 h, basal condition (AID 1173); details: OD600, 24 h, higher = more signal, called active from +8 up or from −8 down
[3] = MM1S myeloma cell viability, profiling panel, resazurin fluorescence, basal, 24 h, PK04 Diversity Set (AID 1174); details: higher = more signal, called active from +8 up or from −8 down;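 further: MM1S multiple myeloma cell line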
[4] = target: Dihydroorotate dehydrogenase (quinone), mitochondrial (Plasmodium falciparum (isolate 3D7)) (UniProt Q08210); test: PfDHODH enzyme inhibitors, primary screen, biochemical, C-terminal His tag, absorbance 600 nm (AID 1175); details: DCIP absorbance 600 nm, higher = more signal, called active from +8 up or from −8 down;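 further: recombinant parasite enzyme with a five histidine tag at its C terminus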
Chain of Dihydroorotate dehydrogenase (quinone), mitochondrial (Plasmodium falciparum (isolate 3D7)) (Q08210 whole entry, looked up): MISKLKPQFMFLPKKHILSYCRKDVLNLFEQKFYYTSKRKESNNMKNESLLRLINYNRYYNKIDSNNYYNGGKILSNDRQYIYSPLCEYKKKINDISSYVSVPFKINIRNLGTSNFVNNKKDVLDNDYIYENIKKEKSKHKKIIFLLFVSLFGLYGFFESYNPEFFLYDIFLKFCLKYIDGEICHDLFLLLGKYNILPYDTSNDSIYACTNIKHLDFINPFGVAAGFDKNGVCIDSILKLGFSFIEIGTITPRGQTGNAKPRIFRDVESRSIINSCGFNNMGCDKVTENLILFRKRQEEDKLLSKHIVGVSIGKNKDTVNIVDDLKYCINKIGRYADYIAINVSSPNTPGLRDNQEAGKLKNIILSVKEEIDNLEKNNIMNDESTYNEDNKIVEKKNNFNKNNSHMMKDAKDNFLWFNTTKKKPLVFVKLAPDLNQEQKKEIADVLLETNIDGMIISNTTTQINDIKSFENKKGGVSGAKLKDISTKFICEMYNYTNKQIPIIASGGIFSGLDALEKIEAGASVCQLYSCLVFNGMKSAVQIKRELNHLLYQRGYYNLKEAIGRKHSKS

[5] = P. aeruginosa biofilm formation inhibitors, primary screen, strain PAO1, LB-PBS medium, absorbance 600 nm (AID 1176); details: P. aeruginosa PAO1 growth/biofilm, A600, 12 h; higher = more signal
[6] = S. cerevisiae RM11-1a growth modifiers, primary screen, strain RM11-1a, OD600, basal, 24 h (AID 1177); details: OD600, 24 h, higher = more signal, called active from +8 up or from −8 down;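 further: cultures grown under basal conditions with no added stressor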
[7] = E. coli acrAB mutant growth effects, primary screen, E. coli filamentation inducers, strain DRC39, OD650, 24 h (AID 1178); details: higher = more signal, called active from +8 up or from −8 down;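 further: growth measured as culture turbidity by optical density at 650 nm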
[8] = E. coli acrAB mutant growth effects, primary screen, E. coli filamentation inducers, strain DRC39, OD650, 48 h (AID 1179);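 further: screen aims at cell division blockers that make cells filament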; details: E. coli DRC39 delta-acrAB growth, higher = more signal, called active from +8 up or from −8 down
[9] = RPMI8226 myeloma cell viability, profiling panel, resazurin fluorescence, basal, 24 h, PK04 Diversity Set (AID 1180); details: higher = more signal;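 further: RPMI8826 multiple myeloma cell line at 5000 cells per well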
[10] = target: E3 ubiquitin-protein ligase XIAP (Homo sapiens) (UniProt P98170); test: XIAP binders, primary screen, biophysical, small-molecule microarray, fluorescence 635 nm (AID 1181); details: small-molecule microarray binding, higher = more signal;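 further: score merges 667 nm emission and signal to noise over triplicate slides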
Chain of E3 ubiquitin-protein ligase XIAP (Homo sapiens) (P98170 whole entry, looked up): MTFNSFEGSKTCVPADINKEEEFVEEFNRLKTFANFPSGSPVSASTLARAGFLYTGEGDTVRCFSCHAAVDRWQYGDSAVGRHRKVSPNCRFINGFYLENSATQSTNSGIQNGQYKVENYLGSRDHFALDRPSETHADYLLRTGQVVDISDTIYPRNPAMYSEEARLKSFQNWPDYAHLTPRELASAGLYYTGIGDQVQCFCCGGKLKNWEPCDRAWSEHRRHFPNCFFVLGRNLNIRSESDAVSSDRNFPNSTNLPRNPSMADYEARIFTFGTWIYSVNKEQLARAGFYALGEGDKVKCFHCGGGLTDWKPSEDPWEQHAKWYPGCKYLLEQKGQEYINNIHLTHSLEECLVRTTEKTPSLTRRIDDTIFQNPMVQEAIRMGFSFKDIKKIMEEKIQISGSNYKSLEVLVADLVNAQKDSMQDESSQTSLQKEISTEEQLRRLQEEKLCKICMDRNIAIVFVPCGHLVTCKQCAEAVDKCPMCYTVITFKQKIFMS

[11] = test system: XIP peptide (Xip251-270) binding; test: small-molecule binders of XIP peptide, primary screen, biochemical, small-molecule microarray, fluorescence 635/667 nm, 0.1 µg/mL protein (AID 1182); details: fluorescent protein binding, 635 nm, higher = more signal, called active from +8 up or from −8 down
XIP peptide (Xip251-270) = test: small-molecule binders of XIP peptide, primary screen, biochemical, small-molecule microarray, fluorescence 635/667 nm, 0.5 µg/mL protein (AID 1183); details: small-molecule microarray binding, fluorescence 635 nm; higher = more signal
[12] = Plasmodium falciparum growth inhibition, primary screen, strain 3D7, DAPI fluorescence, 100 nL (AID 1184);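 further: parasites grown inside human red blood cells in medium with human serum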; details: P. falciparum 3D7 growth, 3 d, higher = more signal
[13] = target: Homeobox protein Hox-A13 (Mus musculus) (UniProt Q62424); test: inhibitors of HoxA13-DNA binding, primary screen, biochemical, fluorescence polarization, labeled oligonucleotide (AID 1185); details: 15 min, higher = more signal, called active from +8 up or from −8 down
Chain of Homeobox protein Hox-A13 (Mus musculus) (Q62424 whole entry, looked up): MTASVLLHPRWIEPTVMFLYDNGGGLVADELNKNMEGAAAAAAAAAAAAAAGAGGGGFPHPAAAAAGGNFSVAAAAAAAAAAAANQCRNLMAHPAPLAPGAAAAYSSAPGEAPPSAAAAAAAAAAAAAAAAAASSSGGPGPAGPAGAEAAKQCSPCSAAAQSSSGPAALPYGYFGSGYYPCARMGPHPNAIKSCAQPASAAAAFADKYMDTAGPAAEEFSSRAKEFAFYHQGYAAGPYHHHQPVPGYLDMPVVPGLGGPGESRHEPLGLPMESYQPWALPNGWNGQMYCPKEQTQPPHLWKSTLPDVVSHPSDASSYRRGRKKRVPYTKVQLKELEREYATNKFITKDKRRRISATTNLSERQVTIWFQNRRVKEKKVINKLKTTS

[14] = inhibitors of hydroxyurea-induced Chk1 phosphorylation, primary screen, imaging, HeLa, phospho-Chk1 antibody, percent positive cells (AID 1186); details: hydroxyurea-induced phospho-Chk1 immunofluorescence imaging, higher = more signal
[15] = inhibitors of hydroxyurea-induced Chk1 phosphorylation, primary screen, imaging, HeLa, phospho-Chk1 nuclear intensity (AID 1187); details: hydroxyurea-induced phospho-Chk1 immunofluorescence imaging, higher = more signal

SMILES | z-score [1] | z-score [2] | z-score [3] | composite z-score [4] | z-score [5] | z-score [6] | z-score [7] | z-score [8] | z-score [9] | composite z-score [10] | composite z-score [11] | composite z-score (XIP peptide (Xip251-270)) | z-score [12] | z-score [13] | z-score [14] | z-score [15]
CCCCN1CC=CC23O[C@@H]4C=CCCOC(=O)C4[C@H]2C(=O)N(CCCCCO)[C@@H]3C1=O (some centres undefined) | -0.462 | -0.1 (inactive) | -0.401 (inactive) | 0.0416 (inactive) | -0.332 (inactive) | -0.308 (inactive) | 0.593 (inactive) | 0.923 (inactive) | 0.769 | 0.0357 | -0.17 (inactive) | 0.779 | 0.474 | -4.72 (inactive) | -2.17 (inactive) | -1.9 (inactive)
C=CCC(OC(C)=O)[C@@H]1[C@@H](N(Cc2ccc(-c3ccccc3)cc2)C(=O)Cc2ccc(F)cc2)c2cc(OCCCO)ccc2N1C(=O)c1ccc2ccccc2c1 (some centres undefined) | -0.228 | -0.458 (inactive) | 0.376 (inactive) | 0.683 (inactive) | 0.0885 (inactive) | -0.198 (inactive) | -0.794 (inactive) | -0.397 (inactive) | -0.112 | -0.146 | -0.568 (inactive) | -0.245 | -2.17 | -1.35 (inactive) | 0.295 (inactive) | -0.009 (inactive)
CC(=CC1CCCCC1)[C@@H](NC(=O)c1cccnc1)c1ccc(-c2ccccc2)cc1 | 0.41 | 2.33 (inactive) | 0.382 (inactive) | -0.22 (inactive) | 1.93 (inactive) | 2.69 (inactive) | -0.906 (inactive) | -0.871 (inactive) | -1.22 | -0.0095 | -0.486 (inactive) | -0.434 | -0.412 | -0.427 (inactive) | 1.6 (inactive) | -0.72 (inactive)
CN1C(=O)C2C=CC(C(O)c3ccc(F)cc3)N(N(c3ccccc3)c3ccccc3)C2C1=O (centres undefined) | -0.898 | 0.41 (inactive) | -0.957 (inactive) | -0.0882 (inactive) | 1.14 (inactive) | 0.242 (inactive) | -0.513 (inactive) | -0.26 (inactive) | -1.36 | 0.499 | -0.0116 (inactive) | -0.0807 | 0.988 | -3.45 (inactive) | 1.17 (inactive) | 0.568 (inactive)
O=C(NC1CC1)[C@@H]1c2ccccc2C(=O)N(Cc2cc(F)cc(C(F)(F)F)c2)[C@H]1c1ccc(CO)cc1 | 0.672 | -0.626 (inactive) | -0.24 (inactive) | -0.323 (inactive) | 0.373 (inactive) | -0.953 (inactive) | 0.678 (inactive) | -0.664 (inactive) | -0.0559 | -0.0527 | -0.414 (inactive) | 0.716 | -0.247 | -3.5 (inactive) | 0.135 (inactive) | -0.0928 (inactive)
CC(C)N1CC=CC23O[C@@H]4C=CCOC(=O)[C@@H]4[C@H]2C(=O)N(CCCCCO)[C@@H]3C1=O (some centres undefined) | 0.413 | -0.746 (inactive) | 1.27 (inactive) | -1.85 (inactive) | 0.897 (inactive) | -1.06 (inactive) | 0.319 (inactive) | -0.134 (inactive) | 0.888 | -0.216 | 0.334 (inactive) | 0.729 | -0.758 | -3.4 (inactive) | 0.0031 (inactive) | -0.0755 (inactive)
Cc1ccc(/C=C/C=O)cc1 | -0.466 | -1.75 (inactive) | -0.509 (inactive) | -0.962 (inactive) | -0.64 (inactive) | 0.213 (inactive) | 0.562 (inactive) | 0.386 (inactive) | 0.812 | -0.214 | 0.551 (inactive) | 0.284 | 1.39 | -1.15 (inactive) | 0.503 (inactive) | 0.713 (inactive)
C=CC[C@]1(C(=O)N2CCOCC2)N=C(c2ccc(OCCCO)cc2)O[C@H]1c1ccccc1N=[N+]=[N-] | 0.101 | -1.01 (inactive) | -0.454 (inactive) | 0.846 (inactive) | -0.167 (inactive) | 0.275 (inactive) | 1.31 (inactive) | 0.844 (inactive) | -0.266 | 0.179 | 0.821 (inactive) | 0.75 | -1.92 | -4.01 (inactive) | -0.528 (inactive) | -0.67 (inactive)
COc1cc2c(cc1OC)CN(C(=O)[C@H]1[C@@H]3C(=O)O[C@@H](c4ccccc4)[C@@H](c4ccccc4)N3[C@@H](c3ccccc3OCCO)[C@]13C(=O)Nc1ccc(C#CCCO)cc13)CC2 | 0.51 | 1.69 (inactive) | -0.442 (inactive) | 0.749 (inactive) | 1.54 (inactive) | 3.11 (inactive) | -0.456 (inactive) | -0.542 (inactive) | -0.0397 | -0.152 | 0.138 (inactive) | 0.438 | -2.16 | 1.23 (inactive) | 0.211 (inactive) | 0.0914 (inactive)
COC(=O)c1c(CC[C@@H](CO)NC(=O)N[C@H](Cc2ccccc2)Cn2cc(-c3ccccn3)nn2)oc(C(C)=O)c1C(=O)OC | -1.62 | -0.295 (inactive) | -1.13 (inactive) | 0.0502 (inactive) | -0.0149 (inactive) | -0.559 (inactive) | -0.347 (inactive) | -0.793 (inactive) | -0.857 | -0.135 | 0.593 (inactive) | 0.0667 | 0.0007 | -4.84 (inactive) | 0.269 (inactive) | 0.15 (inactive)
CCCCC(=C=CC[C@@H](O)c1ccc(CO)o1)CCO | 1.15 | -0.205 (inactive) | -0.438 (inactive) | -0.594 (inactive) | 0.838 (inactive) | 0.175 (inactive) | 1.54 (inactive) | 1.12 (inactive) | 1.22 | 0.128 | 0.54 (inactive) | 0.218 | 0.0728 | -4.16 (inactive) | -0.364 (inactive) | -0.13 (inactive)
C=C(C)[C@@H]1CC=C(C(O)C2C=CC3C(=O)NC(=O)C3N2Nc2ccc(Cl)cc2Cl)CC1 (some centres undefined) | -3.18 | -5.07 (inactive) | -2.94 (inactive) | 0.512 (inactive) | 0.875 (inactive) | 1.11 (inactive) | -0.761 (inactive) | -1.29 (inactive) | -2.54 | -0.0655 | -0.245 (inactive) | 0.468 | -0.52 | -5.46 (inactive) | 0.463 (inactive) | 0.154 (inactive)
O=C1N(CCS(=O)(=O)c2ccccc2)c2ccccc2[C@@H]2OC(c3ccc(OCCCO)cc3)=N[C@]12Cc1ccccc1 | 0.292 | -0.237 (inactive) | -3.11 (inactive) | -1.52 (inactive) | 0.755 (inactive) | 0.289 (inactive) | 1.11 (inactive) | 1.03 (inactive) | -1.95 | 0.0999 | 0.395 (inactive) | 0.639 | -2.17 | -1.41 (inactive) | -0.522 (inactive) | -0.825 (inactive)
Cc1ccc(S(=O)(=O)N2C[C@@H](C(=O)O)[C@H](Sc3ccccc3)C[C@H]2c2ccccc2)cc1 | -0.199 | -0.638 (inactive) | -0.26 (inactive) | -1.43 (inactive) | 0.409 (inactive) | -0.339 (inactive) | -0.529 (inactive) | -1.55 (inactive) | -0.911 | -0.303 | 0.117 (inactive) | 0.779 | -0.0652 | -7 (inactive) | 0.442 (inactive) | 0.283 (inactive)
COCCCNC(=O)[C@@]1(Sc2ccc(C)cc2)CC(=O)N(Cc2ccccc2Cl)[C@@H]1c1ccc(CO)cc1 | 0.683 | -0.209 (inactive) | 0.306 (inactive) | -1.08 (inactive) | 0.366 (inactive) | -0.964 (inactive) | 1.08 (inactive) | 0.709 (inactive) | 0.761 | 0.145 | 0.906 (inactive) | 0.887 | -1.63 | -2.28 (inactive) | -0.63 (inactive) | -1.1 (inactive)
C=CC[C@]1(C(=O)NCc2ccccc2)N=C(c2ccc(OCCCO)cc2)O[C@H]1c1ccccc1CN=[N+]=[N-] | 0.238 | -0.0802 (inactive) | -0.871 (inactive) | 0.548 (inactive) | 1.06 (inactive) | 0.149 (inactive) | -0.0443 (inactive) | -1.25 (inactive) | -0.328 | -0.0322 | -0.274 (inactive) | 0.338 | -2.53 | 0.343 (inactive) | -0.158 (inactive) | -0.402 (inactive)
COCCOC(=O)N1C(=O)[C@@]2(c3cc(C#CC4(O)CCCCCC4)ccc31)[C@H](c1ccccc1OCCO)N1[C@H](c3ccccc3)[C@H](c3ccccc3)OC(=O)[C@H]1[C@@H]2C(=O)N1CCc2cc(OC)c(OC)cc2C1 | 0.598 | 2.06 (inactive) | -0.9 (inactive) | 0.445 (inactive) | 2.26 (inactive) | 3.05 (inactive) | -0.404 (inactive) | -0.405 (inactive) | -0.203 | -0.127 | 0.164 (inactive) | 0.741 | -1.89 | -0.494 (inactive) | -0.149 (inactive) | 0.27 (inactive)
CO[C@H]1O[C@H](CO)[C@@H](OC(=O)Nc2ccc(Br)cc2)[C@@H]2OC(=O)[C@H](Cc3cccc(Br)c3)C/C=C/C[C@@H](Cc3cccc(Br)c3)C(=O)O[C@@H]12 | -1.34 | -1.89 (inactive) | -1.79 (inactive) | -2.81 (inactive) | 0.594 (inactive) | 0.459 (inactive) | 0.778 (inactive) | 0.69 (inactive) | -1.45 | -0.16 | 0.406 (inactive) | 0.467 | -1.55 | 1.51 (inactive) | -0.423 (inactive) | -0.471 (inactive)
O=C1C2C=CC(C(O)c3ccc4c(c3)OCO4)N(Nc3ccc([N+](=O)[O-])cc3)C2C(=O)N1c1ccccc1 (centres undefined) | -0.415 | -0.13 (inactive) | -0.104 (inactive) | -1.46 (inactive) | 0.0641 (inactive) | -0.729 (inactive) | -1.15 (inactive) | -0.411 (inactive) | -0.56 | 0.191 | -0.164 (inactive) | 0.473 | -0.54 | -4.87 (inactive) | 0.0611 (inactive) | -0.825 (inactive)
